Assay outcomes: PubChem BioAssay, National Center for Advancing Translational Sciences (NCATS)
TsaE inh – qHTS Assay for Inhibitors of YjeE. tRNA threonylcarbamoyladenosine biosynthesis protein TsaE (Escherichia coli (strain …. purified YjeE enzyme, qHTS inhibition assay. Potency, µM. 0.05% of 71,000 active. AID 605, 2007
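Purified YjeE (10 uM) with BODIPY Texas Red-labeled ADP probe (2 uM); compounds pin-transferred, 15 min at room temperature. Binding inhibition read as decreased fluorescence polarization; ADP titration as control.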
BRCT PPI green – qHTS Assay for Inhibitors of BRCT-Phosphoprotein Interaction (Green Fluorophore). Breast cancer type 1 susceptibility protein (Homo sapiens), P38398. AID 875, 2007. 0.05% of 75,000 active. Potency, µM (doses to about 76.9 µM), hits mostly inhibitors. BRCA1 BRCT-phosphopeptide binding, green fluorescence polarization
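Fluorescence polarization: His-tagged BRCT (~35 kDa BRCA1 C-terminus, 250 nM) bound to 100 nM fluorescein-labeled phosphorylated 10-aa BACH1 peptide, pH 7.3 phosphate buffer with DTT and Tween 20. Compounds incubated 12 min at room temperature; inhibition read as lowered polarization.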
BRCT PPI red – qHTS Assay for Inhibitors of BRCT-Phosphoprotein Interaction (Red Fluorophore); BRCT-phosphopeptide binding, red fluorescence polarization; Potency, µM (doses to about 76.9 µM), most hits filed as inhibitors; 0.03% of 75,000 active
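Rhodamine-labelled pBACH1 10-mer (100 nM) bound to BRCT domain (100 nM) at pH 7.3; compounds incubated 12 min room temperature, polarization read. Free peptide defines full inhibition; unlabelled decapeptide titrated as control.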
DNA Pol III inh – qHTS Assay for Inhibitors of DNA Polymerase III Holoenzyme System. AID 603, 2007. Potency, µM (series often up to 57.1 µM). 0.25% of 71,000 active. reconstituted DNA polymerase III holoenzyme replication, biochemical
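Reconstituted *E. coli* holoenzyme (0.35 nM Pol III, 1 nM beta, 154 nM SSB, 2 nM primase) was preincubated with compound for 15 min at RT. Synthesis on 1.4 nM ssM13Gori ran 35 min, then was stopped with PicoGreen/EDTA and read as dsDNA fluorescence.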
15-hLO inh – qHTS Assay for Inhibitors of 15-hLO (15-human lipoxygenase) | purified 15hLO-1, xylenol orange hydroperoxide absorbance | 1.4% of 74,000 active | Potency, µM (top dose mostly 57.1 µM), usual class: inhibitors | Polyunsaturated fatty acid lipoxygenase ALOX15 (Homo sapiens), P16050; also: nearly all actives have a fitted effect of over 55% in size
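Compounds were preincubated 15 min at room temperature with 40 nM purified human enzyme (25 mM Hepes pH 7.5, 0.01% Triton X-100); 50 uM arachidonic acid reacted 6 min. Fe-xylenol orange detection, 30 min, absorbance ratio 573/405 nm.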
Hsp90 Hop PPI – qHTS Assay for Disrupters of an Hsp90 Co-Chaperone Interaction; 0.44% of 71,000 active; Hsp90 C-terminal peptide / TPR2A (Hop) interaction, human; Potency, µM (highest dose often 57 µM); AID 595, 2007; AlphaScreen TPR2A-His6 binding biotin-Hsp90 C-terminal peptide; active = well fitted curve in either direction with a large enough effect; inconclusive = small, poorly fitted or top-dose-only effect, or another doubt
A number is an active result; 0 = inactive; ? = inconclusive; - = no result given; ! = repeats disagree; [ ] = dose if it differs, or a comment. A selection: hits, their analogues and other compounds. The true share with any hit is near 1.9%. Unless noted, calls follow the shape of the dose curve; as a rule, active = well fitted curve in the direction sought with a large enough effect; inconclusive = small, poorly fitted or top-dose-only effect, or another doubt; inactive = no such curve, though single readings can be large; an effect the other way counts as inactive or inconclusive.

SMILES	TsaE inh	BRCT PPI green	BRCT PPI red	DNA Pol III inh	15-hLO inh	Hsp90 Hop PPI
CCCCCCCCCCCCCCCCCCNC(=O)OC[C@@H](COP(=O)([O-])OCC[n+]1ccsc1)OC	0	0	0	0	0	0
O=C(Cn1ncn2c(cc3ccccc32)c1=O)NCc1ccco1	0	0	0	0	?	0
O=C(OCC#CCSc1nnc(-c2ccc(Br)cc2)o1)c1ccco1	0	0	0	0	3.2µM	0
COc1cccc2c1C(=O)c1c(O)c3c(c(O)c1C2=O)C[C@](O)(C(=O)CO)C[C@H]3O[C@@H]1C[C@H](N)[C@H](O)[C@H](C)O1	0	0	?	0.79µM	0	0
O=C(O)c1c(Sc2ccccc2)c2cc(Cl)ccc2n1Cc1ccc(Cl)cc1	-	0	0	-	25µM	-
CCCn1c(C)nc2c(N(CCN(CC)CC)CCN(CC)CC)nc(C)nc21	0	0	0	0	0	0
CC1=C(/C=C/C(C)=C/C=C/C(C)=C/C=C/C=C(C)/C=C/C=C(C)/C=C/C(=O)[C@]2(C)CC(O)CC2(C)C)C(C)(C)CC(O)C1 (some centres not stated)	-	0[3.08 µM]	0	-	3.2µM	-
FC(F)(F)c1cc(CO[C@@H]2CCCN[C@H]2c2ccccc2)cc(C(F)(F)F)c1	0	0	0	0	0	0
Cc1ccc(C[C@H](Cc2nc3ccccc3[nH]2)c2nc3ccccc3[nH]2)cc1	0	-	-	0	-	0
NC(=O)c1ncn([C@@H]2O[C@@H](CO)[C@@H](O)[C@H]2O)c1O	0	0	0	0	0	0
CN(Cc1ccco1)c1nc(-c2ccoc2)nc2ccccc12	0	0	0	0	13µM	0
COc1ccc(Br)cc1C1CC(=O)N2CN(Cc3ccccc3)CSC2=C1C#N (configuration not stated)	0	0	0	0	2.5µM	0[2.3 µM]
Cc1csc(NC(=O)CSc2nnc(Cc3cccn3C)n2CCc2ccccc2)n1	0	0	0	0	13µM	0
Cc1ccc(-c2cc(C(F)F)nc(N3CCC(C)CC3)n2)cc1	0	0	0	0	0	25µM
CN1CCc2c(sc3c2C(=O)NC(c2ccc(-c4cccc(Cl)c4)o2)N3)C1 (configuration not stated)	0	0	0	0	2.5µM	?
CCCc1cc2c(c(=O)o1)C(O)C1OC1C2=O (configuration not stated)	-	0[15.4 µM]	0[15.4 µM]	-	?	-
N[C@H](Cc1cccc(-c2ccccc2CP(=O)(O)O)c1)C(=O)O	0	0	0	0	0	0
Cc1c2cc[n+](CCN3CCCCC3)cc2c(C)c2c1[nH]c1ccc(O)cc12	0	0[15.4 µM]	0[15.4 µM]	2.5µM	0[11.4 µM]	0[11 µM]
O=c1[nH]c2ccccc2n1CCCSCCCn1c(=O)[nH]c2ccccc21	0	0	0	0	0	0
Cc1ccc(S(=O)(=O)Nc2ccc(O)c(C(=O)O)c2)c(C)c1	-	0	0	-	0	-
Oc1ccccc1C1Nc2cccc3cccc(c23)N1	0	0	0	0	20µM	?
O=C(Cn1ncn2c(cc3ccccc32)c1=O)NCCC1=CCCCC1	0	0	0	0	16µM	0
O=S(=O)(Nc1cccnc1)c1cccc2cccnc12	0	0	0	0	0	0
O=C(NCCO)c1ccc(Cc2nc3ccccc3[nH]2)cc1	-	0	0	-	0	-
COc1ccc(-c2coc3cc(O)ccc3c2=O)c(O)c1O	-	0[3.08 µM]	0	-	13µM	-
SMILES	TsaE inh	BRCT PPI green	BRCT PPI red	DNA Pol III inh	15-hLO inh	Hsp90 Hop PPI
O[C@@H](COc1cccc2ccccc12)CN1CCOCC1	0	0[15.4 µM]	0[15.4 µM]	0[11.4 µM]	0[11.4 µM]	0[11 µM]
COc1cc(NC(=O)c2cc3c(C)nc4ccccc4c3o2)cc(OC)c1OC	0	0	0	0	0	0
CC1CCC2C(C)(C)C3CC12CC[C@]3(C)O (some centres not stated)	-	0	0	-	?	-
Cc1ccc(CNC2=NCCCCC2)n1C	0	0	0	0	20µM	0
CC#N	0	0	0	0	0	0
CCc1ccc(NC(=O)Nc2cccs2)cc1	0	0	0	0	25µM	0
CCCn1c(C)nc2c(N(CCN(C)C)Cc3ccccc3)nc(C)nc21	0	0	0	0	16µM	0
CCNc1oc(-c2cccc3ccccc23)nc1C#N	0	0	0	?	-	0
CN1CCc2c(sc3c2C(=O)NC(c2cccs2)N3)C1 (configuration not stated)	0	0	0	0	3.2µM	0
O=C(NCCN1CCOCC1)c1ccc(Cc2nc3ccccc3[nH]2)cc1	-	0	0	-	0	-
COc1ccccc1N1CSC2=C(C#N)C(c3ccc(SC)cc3)CC(=O)N2C1 (configuration not stated)	0	0	0	0	3.2µM	0[2.3 µM]
NC1(C(=O)O)CC(C(=O)O)C1 (configuration not stated)	0	0	0	0	20µM!	0
COCCN(CCOC)c1nc(C)nc2c1nc(-c1ccccc1)n2CCN(C)C	0	0	0	0	25µM	0
O=C(Nc1ccc(Cl)cc1C(=O)O)c1ccc2c(c1)C(=O)N(Cc1ccco1)C2=O	0	0	0	32µM	?	0
c1cncc(-c2nn3c(Cn4cnc5ccccc54)nnc3s2)c1	0	0	0	0	4µM	0
NC(N)=N/N=C\c1ccc(O)c(C(=O)O)c1	0	0[15.4 µM]	0[15.4 µM]	0[11.4 µM]	0[11.4 µM]	0[11 µM]
c1ccc(CNC2=NCCCCC2)cc1	0	0	0	0	0	0
Cc1ccccc1Nc1nc(CSc2nnc(-c3ccoc3C)n2C)cs1	0	0	0	0	13µM	0
Cc1cc(N)c2ccccc2[n+]1CCCCCCCCCC[n+]1c(C)cc(N)c2ccccc21	?	0[3.08 µM]	0	16µM!	?	?
CC1=CC2=C(OC1N(C)C)c1cccc3cccc(c13)C2=O (configuration not stated)	0	0	0	?	7.9µM	0
Cc1cn([C@H]2C=C[C@H](CO)O2)c(=O)[nH]c1=O	0	-	-	0	-	0
